TRHR enhancer-1: TRH receptor (human) allosteric enhancement. TRHR cells, fluo-8 calcium fluorescence, EC20 TRH enhancement. hit rate 0.66% among 360,000. enhancement, % at 2 µM; in the data active = enhancement above about 30%; also: 0% is about no effect
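Enhancer read-out: after compound pinning and an initial kinetic agonist-mode read, an EC20 of TRH (10 nM final) was injected and fluo-8 calcium signal (Ex 480/Em 530) followed at 1 s/cycle for 100 cycles in TRHR-expressing cells.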
D1 ag: agonists of human D1 dopamine receptor. HEK293 T-REx D1 cells, calcium flux, agonist mode. activation, % at 2 µM. hit rate 1% among 360,000; in the data active = activation above about 30%; also: 0% is about no effect
Target sequence (P21728 whole entry, looked up): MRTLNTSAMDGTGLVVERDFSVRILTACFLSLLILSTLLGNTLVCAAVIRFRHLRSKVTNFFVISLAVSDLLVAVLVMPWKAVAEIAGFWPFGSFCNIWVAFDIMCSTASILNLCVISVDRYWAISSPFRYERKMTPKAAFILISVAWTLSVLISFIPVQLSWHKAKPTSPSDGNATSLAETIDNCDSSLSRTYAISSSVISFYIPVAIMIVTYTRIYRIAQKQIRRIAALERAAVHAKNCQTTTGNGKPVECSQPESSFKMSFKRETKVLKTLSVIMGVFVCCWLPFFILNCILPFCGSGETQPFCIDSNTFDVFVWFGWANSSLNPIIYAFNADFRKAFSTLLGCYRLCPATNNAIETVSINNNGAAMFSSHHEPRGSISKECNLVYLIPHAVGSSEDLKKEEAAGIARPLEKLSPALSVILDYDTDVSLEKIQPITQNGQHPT
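Inducible HEK293 T-REx D1 cells, force-coupled to calcium signalling, were plated at 4000 cells/well with tetracycline and held overnight at 30 C. After no-wash calcium dye loading, compound-evoked calcium rise over 180 s flagged agonists.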
TRHR agonist-1: agonists of human TRH receptor; hit rate 0.18% among 360,000; AID 493084; TRHR cells, calcium flux fluo-8, FDSS agonist mode; activation, % at 2 µM; in the data active = activation above about 30%; also: 0% is about no effect
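Fluo-8-loaded TRHR cells; 10 s baseline, compound added, kinetic Ca2+ fluorescence read 1/s, agonist mode.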
D1 antagonist: human D1 dopamine receptor antagonism; P21728; HEK293 TREx D1 cells, calcium flux, dopamine EC80; active compounds read low; activity change, negative = inhibition, % at 10 µM; hit rate 3.2% among 360,000; in the data active = activity change below about -30%; also: % is scaled to controls: 0 for no effect and ±100 for the full control effect
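Kinetic fluorescence of a calcium dye serves as the read-out. D1-expressing Hek293 Trex cells, induced overnight at 30 C, are exposed to compound for 180 s before an EC80 dopamine addition, then read 180 s further.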
D1 PAM: enhances dopamine response at the human D1 receptor; P21728; HEK293 TREx D1 cells, calcium flux, dopamine EC20 potentiation; potentiation, % at 10 µM; hit rate 0.036% among 360,000; in the data active = potentiation above about 30%; also: 0% is about no effect
TRHR enhancer-2: confirmation of human TRH receptor allosteric enhancers. activity change, negative = inhibition, % at 46.1 µM. TRH receptor cell assay, enhancer confirmation qHTS. 970 tested, under 10 active. shares compounds with TRHR enhancer-1;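 also: compound effect scored on response to added TRH at EC20 of 10 nM; 0% is about no effect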
TRHR agonist-2: confirmation of human TRH receptor agonists; TRHR-expressing cells, agonist activation read-out; shares compounds with TRHR enhancer-1; hit rate 8% among 970; AID 493078; Potency, µM (highest dose often 46.1 µM), without a hit: top-dose activation, hits mostly activators; also: potency is read from the fitted curve at half-maximal effect; 0% is about no effect; nearly all actives have a fitted effect of over 75% in size
The depositor's hits bear a star. Shown are actives, neighbours in structure and some others; about 4.7% of the full set was active somewhere. Unless noted, calls follow the shape of the dose curve; as a rule, active = well fitted curve in the direction sought with a large enough effect; inconclusive = small, poorly fitted or top-dose-only effect, or another doubt; inactive = no such curve, though single readings can be large; an effect the other way counts as inactive or inconclusive.

Results for Cc1cccc(C)c1Nc1sc(C(=O)c2ccccc2)c(N)c1C(=O)Nc1ccc(F)cc1 ?
TRHR enhancer-1: 1.7; D1 ag: 18.1; TRHR agonist-1: 0.6; D1 antagonist: 2.1; D1 PAM: 2.0

What do the screens show for `Cc1cccc(C)c1NC(=O)COC(=O)c1ccccc1Nc1ccccc1`?
TRHR enhancer-1: 2.1; D1 ag: 2.9; TRHR agonist-1: 34.9*; D1 antagonist: -7.9; D1 PAM: 2.0; TRHR enhancer-2: -3.4; TRHR agonist-2: -0.8%

Results for Cc1ccc(-n2nc(C(=O)N3CCN(c4ccccc4)CC3)c(=O)n(C)c2=O)cc1 ?
TRHR enhancer-1: -0.8; D1 ag: 1.2; TRHR agonist-1: -0.2; D1 antagonist: -2.8; D1 PAM: -4.0

Results for CC(NCc1ccc(S(N)(=O)=O)cc1)C(=O)Nc1cc([N+](=O)[O-])ccc1Cl (stereo not drawn) ?
TRHR enhancer-1: -0.5; D1 ag: 1.0; TRHR agonist-1: 0.0; D1 antagonist: 8.5; D1 PAM: -5.8

How did N#Cc1ccccc1S(=O)(=O)N1CCN(C(=O)C2COc3ccccc3O2)CC1 (stereo not drawn) do in these assays?
TRHR enhancer-1: 54.1*; D1 ag: 1.0; TRHR agonist-1: -0.5; D1 antagonist: -1.3; D1 PAM: 7.9; TRHR enhancer-2: -9.6; TRHR agonist-2: inconclusive

Results for O=C(N/N=C/c1c(O)ccc2ccccc12)c1ccc(CO)nc1 ?
TRHR enhancer-1: 1.2; D1 ag: 23.0; TRHR agonist-1: 32.5*; D1 antagonist: 10.5; D1 PAM: -2.7; TRHR enhancer-2: 4.0; TRHR agonist-2: inconclusive

Results for CCc1ccc2nc(/N=C(\N)NC(=O)c3ccccc3)nc(C)c2c1 ?
TRHR enhancer-1: 45.3*; D1 ag: 5.8; TRHR agonist-1: -0.1; D1 antagonist: -18.7; D1 PAM: -9.2; TRHR enhancer-2: 9.2; TRHR agonist-2: 8.2%

Results for CCC(=O)c1cc(-c2nc3ccccc3n2C)n(C)c1 ?
TRHR enhancer-1: 4.0; D1 ag: 0.0; TRHR agonist-1: -0.3; D1 antagonist: -11.8; D1 PAM: -1.6

Results for Cc1ccc(C)c(N2CCN(C(=O)c3cccc(-n4c(C)nc5cccnc54)c3)CC2)c1 ?
TRHR enhancer-1: -5.6; D1 ag: 15.4; TRHR agonist-1: 1.6; D1 antagonist: -21.1; D1 PAM: -1.9

What do the screens show for `O=C(CSc1ccc(F)cc1)NC12CC3CC(CC(C3)C1)C2`?
TRHR enhancer-1: 5.8; D1 ag: 0.3; TRHR agonist-1: -0.2; D1 antagonist: -0.3; D1 PAM: 9.0

Results for CCN1C(=O)N/C(=C/c2ccc(Sc3ccc(C)cc3)o2)C1=O ?
TRHR enhancer-1: 54.1*; D1 ag: 3.0; TRHR agonist-1: -0.9; D1 antagonist: -1.1; D1 PAM: -6.2; TRHR enhancer-2: -7.8; TRHR agonist-2: 1.3%

Results for COc1ccc(CC(=O)N2CCc3cc(OC)c(OC)cc3C2COc2cc(C)cc(C)c2)cc1OC (stereo not drawn) ?
TRHR enhancer-1: -0.1; D1 ag: 4.9; TRHR agonist-1: -0.5; D1 antagonist: 2.8; D1 PAM: -0.8

How did COC(=O)c1ccc(C2C=C(c3ccc(Cl)cc3)Nc3nc4ccccc4n32)cc1 (stereo not drawn) do in these assays?
TRHR enhancer-1: 1.5; D1 ag: 6.5; TRHR agonist-1: 0.7; D1 antagonist: -0.1; D1 PAM: 6.5

Results for CCOC(=O)CNC(=O)c1cc2c(=O)n3cccc(C)c3nc2n1C ?
TRHR enhancer-1: 0.9; D1 ag: 3.8; TRHR agonist-1: -1.0; D1 antagonist: -9.7; D1 PAM: -1.9

What do the screens show for `O=C(N/N=C\c1c(O)ccc2ccccc12)c1ccc(S(=O)(=O)N2CCCCC2)cc1`?
TRHR enhancer-1: 26.2; D1 ag: 51.9*; TRHR agonist-1: 60.1*; D1 antagonist: -7.7; D1 PAM: -8.7; TRHR enhancer-2: inconclusive; TRHR agonist-2: 18.4µM*

Results for N#CCCn1cc(CNC2CCC(O)CC2)c2ccccc21 (stereo not drawn) ?
TRHR enhancer-1: 45.2*; D1 ag: -0.9; TRHR agonist-1: -1.9; D1 antagonist: 5.8; D1 PAM: 0.7; TRHR enhancer-2: inconclusive; TRHR agonist-2: -0.5%

What do the screens show for `CCc1cc(-c2n[nH]c(C)c2-c2nc(C)cs2)c(O)cc1OC`?
TRHR enhancer-1: 45.2*; D1 ag: 3.8; TRHR agonist-1: 1.2; D1 antagonist: -0.1; D1 PAM: -1.1; TRHR enhancer-2: inconclusive; TRHR agonist-2: 2.0%

How did COC(=O)c1ccc(NC(=S)NC2CCCCC2C)cc1 (stereo not drawn) do in these assays?
TRHR enhancer-1: -5.0; D1 ag: 23.4; TRHR agonist-1: 0.6; D1 antagonist: -13.7; D1 PAM: -4.8

What do the screens show for `COc1ccc(NC(=O)COC(=O)c2ccc(N3CCCC3=O)cc2)cc1OC`?
TRHR enhancer-1: 43.4*; D1 ag: 3.5; TRHR agonist-1: 0.3; D1 antagonist: 11.6; D1 PAM: -8.1; TRHR enhancer-2: 4.0; TRHR agonist-2: -0.6%

How did CC(C)=CCc1c(O)ccc(C(=O)Cc2ccccc2)c1O do in these assays?
TRHR enhancer-1: 67.4*; D1 ag: 13.3; TRHR agonist-1: 2.5; D1 antagonist: -22.2; D1 PAM: 0.5; TRHR enhancer-2: 0.4; TRHR agonist-2: inconclusive

What do the screens show for `O=C(O)CN1C(=O)/C(=C\c2cccc(OCc3ccccc3)c2)SC1=S`?
TRHR enhancer-1: -0.5; D1 ag: 2.4; TRHR agonist-1: 0.1; D1 antagonist: -1.6; D1 PAM: -10.9

How did COc1ccc(C)cc1NC(=O)C(OC(=O)CNC(=O)c1ccccc1)c1ccccc1 (stereo not drawn) do in these assays?
TRHR enhancer-1: -1.2; D1 ag: 3.6; TRHR agonist-1: -0.9; D1 antagonist: 18.3; D1 PAM: -6.1

Results for NC(=O)CC(NC(=O)Cc1ccc(Br)cc1)c1ccc(N2CCC(Br)CC2)c([N+](=O)[O-])c1 (stereo not drawn) ?
TRHR enhancer-1: 51.7*; D1 ag: 1.8; TRHR agonist-1: 0.0; D1 antagonist: 15.1; D1 PAM: -0.8; TRHR enhancer-2: -12.6; TRHR agonist-2: -0.6%

What do the screens show for `O=C(NCc1cccs1)Nc1cc(Cl)ccc1Cl`?
TRHR enhancer-1: 41.4*; D1 ag: 16.1; TRHR agonist-1: -4.4; D1 antagonist: 1.3; D1 PAM: -8.8; TRHR enhancer-2: -5.1; TRHR agonist-2: 2.7%

How did O=C(c1cn(CCOc2ccc(Cl)cc2)c2ccccc12)C1CCCCC1 do in these assays?
TRHR enhancer-1: 4.0; D1 ag: 4.8; TRHR agonist-1: 1.5; D1 antagonist: 4.9; D1 PAM: -3.7
